# An excerpt weighted towards active compounds, which were near 3.4% of everything screened.
# PP1 counter = PP1-alpha phosphatase inhibitors, primary screen, counter-screen for PP5 inhibitor project, biochemical, fluorescence, OMFP substrate, single point. Serine/threonine-protein phosphatase PP1-alpha catalytic subunit (Homo sapiens), P62136. purified PP1alpha. inhibition, % at 6.7 µM. 320,000 compounds, 0.9% hits. AID 2235, 2010;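 active = inhibition above the mean inhibition of all tested compounds plus 3 SD, computed separately for each screening campaign, cut at about 15% in these data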
# PAFAH1B2 inh = PAFAH1B2 enzyme inhibitors, primary screen, biochemical, fluorescence polarization, human. Platelet-activating factor acetylhydrolase IB subunit alpha2 (Homo sapiens), P68402. inhibition, % at 3.39 µM. AID 492953, 2010. recombinant PAFAH1B2, FP-rhodamine activity probe. 340,000 compounds, 1.2% hits;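 active = inhibition above the mean of all tested compounds plus 3 SD, cut at about 24% in these data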;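 note: 0% = enzyme with DMSO and 100% = wells lacking PAFAH1B2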
# PAFAH2 FP inh = PAFAH2 enzyme inhibitors, primary screen, biochemical, fluorescence polarization, human. Platelet-activating factor acetylhydrolase 2, cytoplasmic (Homo sapiens), Q99487. recombinant PAFAH2, FP-rhodamine activity probe. 340,000 compounds, 0.99% hits. inhibition, % at 3.39 µM;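 active = inhibition above the mean over all tested compounds plus 3 SD, cut at about 30% in these data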;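 note: inhibitors block probe labeling of enzyme so polarization drops; 0% = enzyme with DMSO and 100% = wells lacking PAFAH2 protein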
# pPAFAH inh = pPAFAH enzyme inhibitors, primary screen, biochemical, fluorescence polarization, human. inhibition, % at 3.39 µM. recombinant pPAFAH, FP-rhodamine probe fluorescence polarization. 330,000 compounds, 1.5% hits;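 active = inhibition above the mean inhibition across the screen plus 3 SD, cut at about 25% in these data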;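 note: inhibitors block binding of the rhodamine activity-based probe so polarization drops; 0% = enzyme with DMSO and 100% = wells lacking pPAFAH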
# Target sequence (Q13093 whole entry, looked up): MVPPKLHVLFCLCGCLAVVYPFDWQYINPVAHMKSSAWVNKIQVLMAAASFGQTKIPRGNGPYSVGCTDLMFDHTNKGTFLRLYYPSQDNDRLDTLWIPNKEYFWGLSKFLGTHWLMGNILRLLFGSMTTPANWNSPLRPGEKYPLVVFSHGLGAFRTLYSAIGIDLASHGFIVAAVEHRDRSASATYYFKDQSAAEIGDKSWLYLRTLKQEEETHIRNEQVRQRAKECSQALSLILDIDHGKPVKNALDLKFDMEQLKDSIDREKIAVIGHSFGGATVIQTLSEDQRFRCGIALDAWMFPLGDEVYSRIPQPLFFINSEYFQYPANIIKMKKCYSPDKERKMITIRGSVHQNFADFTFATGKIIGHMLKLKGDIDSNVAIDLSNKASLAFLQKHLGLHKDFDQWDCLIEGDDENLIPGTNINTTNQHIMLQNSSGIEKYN
# PAFAH1B3 inh = PAFAH1B3 enzyme inhibitors, primary screen, biochemical, fluorescence polarization, human; inhibition, % at 3.39 µM; 340,000 compounds, 0.28% hits; recombinant PAFAH1B3, FP-rhodamine probe; Platelet-activating factor acetylhydrolase IB subunit alpha1 (Homo sapiens), Q15102;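 active = inhibition above the screen-wide average of all tested compounds plus 3 SD, cut at about 25% in these data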;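 note: 0% = enzyme with DMSO only and 100% = wells lacking PAFAH1B3 protein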
# PP5 inh = PP5 phosphatase inhibitors, primary screen, biochemical, fluorescence; 320,000 compounds, 0.18% hits; Serine/threonine-protein phosphatase 5 (Homo sapiens), P53041; AID 1987, 2009; inhibition, % at 6.7 µM; purified PP5c, OMFP substrate fluorescence;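 active = inhibition above the campaign's mean inhibition across all tested compounds plus 3 SD, cut at about 9.5% in these data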;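 note: 0% = DMSO only and 100% = 100 µM cantharidin control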
# PAFAH2 confirm = PAFAH2 enzyme inhibitors, confirmation, biochemical, fluorescence polarization, human. shares compounds with PAFAH2 FP inh. recombinant PAFAH2, FP-rhodamine activity probe. inhibition, % at 3.39 µM. 2,300 compounds, 65% hits;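 active = mean inhibition over three repeats above a set limit taken from the earlier primary screen, cut at about 30% in these data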;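 note: inhibitor blocks binding of rhodamine activity probe so polarization falls; 0% = enzyme with DMSO and 100% = wells lacking PAFAH2 protein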
# Numbers without * were called inactive; . = no result given.
SMILES,PP1 counter,PAFAH1B2 inh,PAFAH2 FP inh,pPAFAH inh,PAFAH1B3 inh,PP5 inh,PAFAH2 confirm
COc1ccc(/C=C(/NC(=O)/C=C/c2ccccc2)C(=O)NCCCCCC(=O)O)cc1,-4,4,2,0,6,2,.
CCCn1c2ccccc2c2cnn(CC(=O)NCCOC)c(=O)c21,.,7,0,.,6,.,.
Cc1ccc(C(=O)O/N=C(\N)Cc2cccc3ccccc23)cc1,1,-2,67*,10,-5,3,74*
CN(C)c1ccc(C(=O)OCC(=O)Nc2ccc(S(N)(=O)=O)cc2)cc1,7,-3,5,14,-10,1,.
CC(C)c1ccc(O)c(NC(=S)NC(=O)c2ccc3c(c2)OCO3)c1,4,6,30*,7,0,8,21
CCOC(=O)C1=C(C)Nc2ccccc2N=C1NC(=O)c1cc(C)on1,-3,-3,6,1,8,5,.
Cc1nnc(SCC(=O)Nc2c(C)n(C)n(-c3ccccc3)c2=O)n1Cc1ccccc1,-3,2,4,-3,0,0,.
Cc1cc(SCC(=O)N/N=C/c2ccc(O)cc2O)nc2ccccc12,3,3,-1,18,13,4,.
Cn1c(CNC(=O)CNC(=O)Cc2ccc(F)cc2)cc(=O)n(C)c1=O,-6,-1,-4,-1,9,-1,.
Nc1[nH]n2c(=O)cc(-c3ccccc3)nc2c1N=Nc1ccccc1,9,14,32*,9,9,2,27
O=C(O)CN1C(=O)/C(=C\c2ccccc2OCc2ccc(F)cc2)SC1=S,9,16,39*,14,2,2,35*
CCC(CO)NCc1ccc(OCC(O)c2ccccc2)c(OC)c1 (stereo unspecified),-3,2,-1,5,11,-4,.
CC(=O)Nc1cc2c3c(c1)CC(=O)N3CCC2,-1,2,-4,2,5,0,.
Cc1cc(NC(=O)CSCC(=O)OCC(=O)c2cccc(Br)c2)no1,-1,-3,9,20,-4,0,.
Cc1ccc(NC(=O)COC(=O)c2ccccc2Cl)cc1S(=O)(=O)N(C)C,-5,-1,58*,2,1,1,39*
COc1ccc(CCNC(=O)COC(=O)c2cccs2)cc1,.,-1,44*,.,1,.,34*
CCOc1c2ccc(C(=O)NCCc3ccc(C)cc3)cc2nn1CC,-3,6,-6,11,2,1,.
Oc1ccccc1/C=N/NC(=S)NC1CC2CCC1C2 (stereo unspecified),7,11,60*,12,6,3,28
CC1CCCCN1S(=O)(=O)c1ccc(C(=O)Nc2ccccc2-c2nc3ccccc3[nH]2)cc1 (stereo unspecified),-1,4,37*,-15,-36,4,4
O=C(COC(=O)/C=C/c1cccs1)Nc1ccccc1Cl,-4,-5,58*,5,5,1,36*
COc1cc(C(=O)OCC(=O)NC2CCCCC2)cc2c1OCCO2,0,0,74*,8,3,0,66*
CCN(CC)S(=O)(=O)c1cccc(NC(=O)COC(=O)C2=COCCO2)c1,-3,9,30*,6,15,-1,11
O=C(OCn1nnc2ccccc2c1=O)c1ccc(O)cc1,1,5,33*,0,7,-2,19
CCC(C)NC(=O)c1ccc(N2CC3CC(C2)c2cccc(=O)n2C3)c(NC(=O)c2ccc(Br)o2)c1 (stereo unspecified),0,-2,-1,5,5,1,.
Cc1ccc([N+](=O)[O-])cc1S(=O)(=O)Nc1cccc(S(=O)(=O)NC2=NCCC2)c1,.,6,-6,6,13,.,.
Cc1ccccc1NC(=O)COC(=O)c1ccccc1SCC(=O)N1CCCC1,-3,6,44*,5,-4,1,41*
CN(C)S(=O)(=O)c1cc(NC(=O)COC(=O)c2ccc3c(c2)OCO3)ccc1Cl,-3,4,57*,-1,8,-1,78*

# Screening data: PubChem BioAssay, The Scripps Research Institute Molecular Screening Center
